40 compounds from paper PMC6925144, “A prospective compound screening contest identified broader inhibitors for Sirtuin 1” (Scientific Reports, 2019) can be followed below.

Sequence of NAD-dependent deacetylase Sirtuin 1 (Q96EB6 2-747 limits assumed): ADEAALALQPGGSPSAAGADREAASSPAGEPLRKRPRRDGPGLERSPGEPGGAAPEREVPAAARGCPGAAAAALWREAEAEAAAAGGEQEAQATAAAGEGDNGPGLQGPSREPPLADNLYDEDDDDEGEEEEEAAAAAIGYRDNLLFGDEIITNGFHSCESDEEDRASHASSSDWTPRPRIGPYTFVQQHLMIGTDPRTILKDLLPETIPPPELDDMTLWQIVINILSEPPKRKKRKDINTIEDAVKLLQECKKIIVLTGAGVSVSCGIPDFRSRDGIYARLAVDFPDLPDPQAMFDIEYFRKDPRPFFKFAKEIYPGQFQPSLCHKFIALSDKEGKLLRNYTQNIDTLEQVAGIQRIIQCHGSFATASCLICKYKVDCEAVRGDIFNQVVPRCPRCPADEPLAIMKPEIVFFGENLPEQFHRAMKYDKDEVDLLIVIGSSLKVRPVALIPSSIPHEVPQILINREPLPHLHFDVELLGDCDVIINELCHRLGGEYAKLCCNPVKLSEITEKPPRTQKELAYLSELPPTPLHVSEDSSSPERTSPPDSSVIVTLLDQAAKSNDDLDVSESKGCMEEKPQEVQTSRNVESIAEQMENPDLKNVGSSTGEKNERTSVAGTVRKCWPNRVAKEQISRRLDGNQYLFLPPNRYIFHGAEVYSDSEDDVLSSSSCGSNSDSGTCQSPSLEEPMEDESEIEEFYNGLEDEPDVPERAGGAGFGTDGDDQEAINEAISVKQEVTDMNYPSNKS

The experiment has as its target NAD-dependent deacetylase Sirtuin 1 (human, UniProt Q96EB6). Nature of the experiment: primary screen, percent inhibition; higher = more effect of the substance. The arrangement: mean of n = 4. To be noted: 10 µM. The protocol:
Note that the inhibitory assay was conducted with NAD+.
For the compound `CN(c1ccccc1)S(=O)(=O)c1cccc(NC(=O)CCCc2c[nH]c3ccccc23)c1`, the “TSA(without NAD+) / Inhibitory assay (Promega kit) / Mean (%)” value (from here on “TSA(without NAD+) / Inhibitory assay … (%)”) is reported as -10.4%.

For `O=C1NC(=O)c2ccccc2/C1=C\NNC(=O)C12CC3CC(CC(C3)C1)C2`, the “TSA(with NAD+) / Inhibitory assay (Promega kit) / Mean (%)” value (“TSA(with NAD+) / Inhibitory assay … (%)” for short) was determined as 27.6%.

Take `Cc1sc2nc(-c3cccs3)nc(N3CCC(C(N)=O)CC3)c2c1C`: the “TSA(without NAD+) / Inhibitory assay … (%)” value was -0.574%.

For the compound `Cc1sc2nc(CSc3ccccc3)nc(N3CCC(C(N)=O)CC3)c2c1C`, the “TSA(without NAD+) / Inhibitory assay … (%)” value was -36.8%. On to `O=C1NC(=S)NC(=O)C1=Cc1cn(-c2ccccc2)nc1-c1cc2ccccc2o1`, for which the “TSA(with NAD+) / Inhibitory assay … (%)” value is on record as 57.2%.

Take `COC(=O)c1cc(-c2csc(NC(=O)c3cccc(NC(=O)c4cnoc4C)c3)n2)c[nH]1`: the “TSA(without NAD+) / Inhibitory assay … (%)” value is reported as 30.1%. For `COc1ccc(NC(=O)CSc2nnc(Nc3ccc(SC(F)F)cc3)s2)cc1OC`, the “TSA(without NAD+) / Inhibitory assay … (%)” value is 16.2%. On to `N#CC(C(=O)c1ccc(NS(=O)(=O)c2ccccc2)cc1)c1nc(-c2ccccn2)cs1` (stereo not shown), for which the “TSA(without NAD+) / Inhibitory assay … (%)” value is -150%. As to `COc1ccc(N(C)S(=O)(=O)c2cccc(C(=O)Nc3ccc(Br)c(C(F)(F)F)c3)c2)cc1`, the “TSA(without NAD+) / Inhibitory assay … (%)” value amounted to 5.07%. As for `Cc1cccc(NS(=O)(=O)c2cccc(C(=O)OCC(=O)NC(=O)NC34CC5CC(CC(C5)C3)C4)c2)c1`, the “TSA(with NAD+) / Inhibitory assay … (%)” value turned out to be 31%.

Take `Cc1ccc([N+](=O)[O-])cc1S(=O)(=O)Nc1ccc(C(=O)OC(C)C(=O)NC23CC4CC(CC(C4)C2)C3)cc1` (stereo not shown): the “TSA(without NAD+) / Inhibitory assay … (%)” value is -3.81%.

For `Cc1ccc(N(C)S(=O)(=O)c2cccc(C(=O)Nc3ccc(Br)c(C)c3)c2)cc1`, the “TSA(with NAD+) / Inhibitory assay … (%)” value is reported as 27%.

As to `Cc1ccc(C(=O)Nc2nc3ccc(NS(=O)(=O)c4ccc5c(c4)CCC(=O)N5)cc3s2)s1`, the “TSA(without NAD+) / Inhibitory assay … (%)” value was 31.3%. `COc1ccc2cc(/C=C/C(=O)Nc3ccc(C(N)=O)cc3)ccc2c1`: the “TSA(with NAD+) / Inhibitory assay … (%)” value stood at 19.8%. As for `NC1=Nc2nc3ccccc3n2C(c2ccc(-c3ccc(C(=O)O)cc3)o2)N1` (stereo not shown), the “TSA(without NAD+) / Inhibitory assay … (%)” value is given as 17.6%.

With `O=C(CCc1c[nH]c2ccccc12)Nc1nnc(-c2ccccc2)o1`, the “TSA(without NAD+) / Inhibitory assay … (%)” value is 10.8%.

Turning to `COc1ccc(N(C)S(=O)(=O)c2cccc(C(=O)Nc3ccc4ccccc4c3)c2)cc1`, the “TSA(without NAD+) / Inhibitory assay … (%)” value is -4.02%. For the compound `COc1ccc(N(C)S(=O)(=O)c2cccc(C(=O)Nc3ccc(Br)cc3)c2)cc1`, the “TSA(with NAD+) / Inhibitory assay … (%)” value was 29.2%. Turning to `NC(=O)C1CCN(c2nc(CSc3ccccc3)nc3sc4c(c23)CCCC4)CC1`, the “TSA(without NAD+) / Inhibitory assay … (%)” value was found to be 12.9%. Take `Cc1ccc(N(C)S(=O)(=O)c2cccc(C(=O)Nc3ccc4c(c3)C(=O)N(C)C4=O)c2)cc1`: the “TSA(with NAD+) / Inhibitory assay … (%)” value is on record as 25%. Take `CCCCCCCCNC(=O)/C(C#N)=C/c1c[nH]c2ccccc12`: the “TSA(without NAD+) / Inhibitory assay … (%)” value is on record as 9.56%. Take `NCc1nc2c(cnn2-c2ccccc2)c(=O)[nH]1`: the “TSA(without NAD+) / Inhibitory assay … (%)” value is reported as 62.5%. With `O=C(NC(=S)Nc1ccc(-c2nc3ccccc3[nH]2)cc1)C12CC3CC(CC(C3)C1)C2`, the “TSA(without NAD+) / Inhibitory assay … (%)” value is reported as 22.7%. In the case of `Cc1cc(F)ccc1N1CCCC(Nc2ccc3nnnn3n2)C1` (stereo not shown), the “TSA(without NAD+) / Inhibitory assay … (%)” value is 6.7%. For the compound `O=C1/C(=C/NNC(=O)C23CC4CC(CC(C4)C2)C3)c2ccccc2C(=O)N1Cc1ccccc1`, the “TSA(without NAD+) / Inhibitory assay … (%)” value was -173%.

As for `CCOc1cc(/C=N/NC(=O)c2cc3c(s2)CCCC3)ccc1OCC(=O)Nc1cccc(C(F)(F)F)c1`, the “TSA(without NAD+) / Inhibitory assay … (%)” value is on record as -2.14%. Same read-out and setting: as for `Cc1ccc(N(C)S(=O)(=O)c2cccc(C(=O)Nc3ccc(C(N)=O)cc3)c2)cc1`, the figure is 0.783%; as for `Cc1nc(-c2ccc(CCNC(=O)c3ccc(NC(=O)c4cccs4)cc3)s2)cs1`, 27%.

As to `Cc1ccc(C(=O)Nc2ccc(NC(=O)NCC3CCCO3)cc2)cn1` (stereo not shown), the “TSA(without NAD+) / Inhibitory assay … (%)” value is -1.1%. In the case of `NC(=O)C1CCN(c2nc(-c3cccs3)nc3sc4c(c23)CCCC4)CC1`, the “TSA(without NAD+) / Inhibitory assay … (%)” value worked out at 0.0174%. Same read-out and setting: the same measure for `O=C(CSc1nnnn1-c1ccc(O)cc1)N1N=C(c2ccc3ccccc3c2)CC1c1ccccc1` (stereo not shown): 28.5%.

In the case of `O=C1/C(=C\c2cc(Br)cc(Br)c2O)CC/C1=C\c1cc(Br)cc(Br)c1O`, the “TSA(without NAD+) / Inhibitory assay … (%)” value was 44.3%. For the compound `NC(=O)c1cccc(NC(=O)c2cc3c(s2)-c2ccccc2CC3)c1`, the “TSA(without NAD+) / Inhibitory assay … (%)” value came out at 4.33%. For `COc1ccc(N(C)S(=O)(=O)c2cccc(C(=O)Nc3ccc(-n4cnnn4)cc3)c2)cc1`, the “TSA(without NAD+) / Inhibitory assay … (%)” value is given as 26.1%. Regarding `c1ccc(-c2[nH]c3c(ccc4ccccc43)c2-c2ccccc2)cc1`, the “TSA(without NAD+) / Inhibitory assay … (%)” value is listed as -0.157%. `Oc1cccc2c1Cc1c-2nc2ccc(Cl)cc2c1-c1ccccc1Cl`: the “TSA(with NAD+) / Inhibitory assay … (%)” value is 24.3%.

Regarding `O=C1/C(=C/c2cnn(-c3ccccc3)c2)Oc2cc(O)ccc21`, the “TSA(without NAD+) / Inhibitory assay … (%)” value came out at 9.45%. Still for that read-out and setting: as for `CCn1c2ccccc2c2cc(NC(=O)C(C)OC(=O)c3cccc(S(=O)(=O)Nc4ccc(Cl)cc4)c3)ccc21` (stereo not shown), the figure is 23.9%; as for `O=C(NN/C=C1/C(=O)N(c2cccc(C(F)(F)F)c2)C(=O)c2ccccc21)c1cccc(S(=O)(=O)Nc2ccccc2Cl)c1`, -38.6%. For the compound `COc1ccc(N(C)S(=O)(=O)c2cccc(C(=O)Nc3ccc(Cl)cc3)c2)cc1`, the “TSA(with NAD+) / Inhibitory assay … (%)” value came to 17.6%.
